ssDAF12 agonist: S. stercoralis DAF-12 nuclear receptor activators, primary screen, cell-based, luminescence, HEK293, GRIP1 co-expression, lit1-tk-luc. AID 652126, 2013. HEK293 ssDAF-12/GRIP1 lit1-tk-luc reporter; % of 3 µM dafachronic acid response. activation, % at 6.8 µM. actives 1% (n = 370,000);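 active = activation above the mean over all tested compounds plus 3 SD, cut at about 0.9% in these data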;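 also: 0% = DMSO-only wells and 100% = 3 µM delta7-dafachronic acid wells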
hcDAF-12 act: H. contortus DAF-12 nuclear receptor activators, primary screen, cell-based, luminescence, HEK293, lit1-tk-luc reporter; HEK293 hcDAF-12 lit1-tk-luc reporter; 0% DMSO, 100% Δ7-dafachronic acid; activation, % at 6.8 µM; actives 1.4% (n = 370,000); AID 652067, 2013;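 active = activation above the mean of all tested compounds plus 3 SD, cut at about 5.5% in these data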;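 also: 100% = response to 3 µM Δ7-dafachronic acid high control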
AHR act: AHR activators, primary screen, cell-based, luminescence, luciferase reporter, human; Aryl hydrocarbon receptor (Homo sapiens), P35869; AHR-responsive luciferase reporter cells; activation, % at 5 µM; actives 2.5% (n = 320,000); AID 2796, 2010; in the data active = activation above about 47%;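 also: 0% = vehicle wells and 100% = reference agonist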
DAX1 inh-1: DAX1 (NR0B1) inhibitors, primary screen, cell-based, HEK293, Gal4-DAX1, luciferase luminescence. inhibition, % at 6.75 µM. AID 504766, 2011. HEK293 Gal4-DAX1 luciferase reporter. actives 0.99% (n = 340,000). Nuclear receptor subfamily 0 group B member 1 (Homo sapiens), P51843;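 active = inhibition above the mean over all tested compounds plus 3 SD, cut at about 4.2% in these data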;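 also: 0% = DAX1-transfected cells with DMSO and 100% = empty-vector control cells with DMSO; inhibition shows as a rise in luminescence from relieved DAX1 repression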
Target sequence (P51843 207-470 limits assumed): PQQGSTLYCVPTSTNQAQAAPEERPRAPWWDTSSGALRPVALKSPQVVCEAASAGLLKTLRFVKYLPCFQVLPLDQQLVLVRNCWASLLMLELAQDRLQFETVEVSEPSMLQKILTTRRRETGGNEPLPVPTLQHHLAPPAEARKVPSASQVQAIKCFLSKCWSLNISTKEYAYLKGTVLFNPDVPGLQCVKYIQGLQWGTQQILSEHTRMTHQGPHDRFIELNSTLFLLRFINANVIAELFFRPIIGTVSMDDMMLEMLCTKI
DAX1 inh-2: DAX1 (NR0B1) inhibitors on StAR promoter, primary screen, cell-based, luminescence, SF-1 (NR5A1), full-length DAX-1; HEK293T StAR-luciferase reporter, SF-1/DAX-1 repression relief; inhibition, % at 6.8 µM; actives 1.1% (n = 370,000); AID 652010, 2013;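 active = inhibition above the mean over all tested compounds plus 3 SD, cut at about 3.6% in these data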;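 also: 0% = DAX-1 cells with DMSO and 100% = cells lacking DAX-1 with DMSO; higher inhibition means more luminescence from relief of DAX-1 repression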
hgDAF-12 ag: H. glycines DAF-12 receptor agonists, primary screen, cell-based, luminescence, HEK293, GAL4 fusion, UAS-luciferase. Nuclear hormone receptor DAF-12 (Heterodera glycines), GAL4 fusion. HEK293 GAL4-hgDAF12 UAS-luciferase reporter, agonist luminescence; normalized to butyrate control. activation, % at 6.8 µM. actives 1.8% (n = 370,000);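 active = activation above a cutoff set at the mean of all screened compounds plus 3 SD, cut at about 10% in these data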;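 also: 0% = DMSO wells and 100% = sodium butyrate wells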
hgDAF12 ag: H. glycines DAF-12 receptor agonists, confirmation, cell-based, luminescence, HEK293, GAL4-LBD fusion | shares compounds with hgDAF-12 ag | HEK293 GAL4-hgDAF12 luciferase reporter, agonist mode; percent of butyrate response | activation, % at 6.8 µM | actives 80% (n = 3,300);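 active = mean activation over triplicate wells above the hit cutoff derived from the earlier primary screen, cut at about 11% in these data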;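 also: 0% = DMSO low control and 100% = 2 mM sodium butyrate high control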
LXRb DAF12 ctr: LXR agonists, Gal4 luciferase reporter, confirmation, counter-screen for hgDAF-12 agonist project, cell-based, luminescence, HEK293, H. glycines campaign. 3,300 tested, under 10 active. shares compounds with hgDAF-12 ag. 24 h. activation, % at 6.8 µM;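 active = mean activation of the triplicate above a set limit carried over from the primary screen, none filed active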
* marks the source's active call; other numbers are inactive results; nt = not tested or not shown; ! = a repeat was not active. This is a sample that favours compounds with a hit; in the whole collection about 5.7% have one here.

SMILES	ssDAF12 agonist	hcDAF-12 act	AHR act	DAX1 inh-1	DAX1 inh-2	hgDAF-12 ag	hgDAF12 ag	LXRb DAF12 ctr
Cc1nn(-c2ccccn2)c2c1-c1nc(N)ncc1CC2	0.2	1.0	62.9*	0.8	1.9	18.4*	10.5*	0.3
COC(=O)Nc1ccc2c(c1)N(C(=O)CCN1CCN3CCCC3C1)c1ccccc1CC2 (stereo not drawn)	-0.5	-0.5	1.5	-0.1	0.3	18.1*!	-1.5	0.0
CCCCSc1ncc(C(=O)OCC)c(N)n1	0.6	3.7	0.5	2.5	3.7*	15.1*	11.3*	0.8
Nc1ccccc1NC(=O)NC(=O)c1ccccc1	2.0*	1.4	4.6	4.6*	2.0	15.9*	15.9*	0.5
CC1=C([N+](=O)[O-])C(c2ccc3c(c2)OCO3)N(C)C(=O)N1C (stereo not drawn)	-1.7	-1.1	1.8	-0.2	-0.4	-0.1	nt	nt
Cc1ccc(NC(=O)c2ccc(S(=O)(=O)N3CCCC3)cc2)nc1	-0.5	-1.2	3.3	-1.7	-0.2	2.2	nt	nt
Cc1ccc2nc(-c3ccc(NS(=O)(=O)c4c(C)n(C)c(=O)n(C)c4=O)cc3)sc2c1	0.3	4.6	17.6	6.3*	3.3	19.9*	16.9*	0.7
CC(=O)Nc1ccc(NC(=O)C(C)OC(=O)/C=C/c2cn(-c3ccccc3)nc2-c2cccnc2)cc1 (stereo not drawn)	-1.0	-1.6	5.3	-1.4	-0.6	3.3	nt	nt
O=C1OC(c2cc(Br)c(O)c(Br)c2)c2ccccc21 (stereo not drawn)	-0.5	0.5	nt	0.6	0.5	-1.6	nt	nt
COc1ccc2oc3ccccc3c(=O)c2c1	-0.7	2.0	-1.3	1.3	2.0	8.9	nt	nt
CCN(CC)c1ccc(/C=N/NC(=O)c2ccc3nc[nH]c3c2)cc1	-0.7	-1.8	12.7	-1.2	-0.2	1.3	nt	nt
CC(C)Cc1ccc(/C=C/C(=O)NC2CC2)cc1	0.7	3.9	7.1	0.4	3.4	13.3*	12.2*	0.4
Cc1ccc(NC(=O)c2ccc(F)cc2)nc1	0.0	1.0	-2.5	0.7	2.5	14.6*	11.7*	0.4
COc1c(C)cccc1C(=O)Nc1ccc(N2CCOCC2)c(Cl)c1	0.7	4.0	-4.2	1.6	3.2	21.2*	15.1*	0.8
COc1ccc(NC(=O)c2cccc(OS(=O)(=O)N(C)C)c2)cc1	-1.2	2.3	29.1	-0.2	1.7	16.8*	11.6*	0.5
CC(=O)c1cnc(Nc2ccccc2)s1	-1.2	-0.6	-4.4	0.2	0.5	0.4	nt	nt
C=CCc1cc(Cl)ccc1OCCCn1ccnc1	-1.1	-1.9	27.9	2.4	0.1	0.0	nt	nt
O=C(N/N=C\c1ccc2c(c1)OCO2)c1ccco1	0.8	2.5	31.3	3.5	2.7	14.4*	12.3*	0.6
Cc1ccsc1C(=O)NNC(=O)C1CC=CCC1C(=O)O (stereo not drawn)	1.4*	5.4	16.8	1.7	4.2*	17.2*	4.9	0.1
CC(C)(C)n1cnc2cc(NC(=O)c3ccc(Cl)cc3)ccc21	1.3*	5.1	2.4	3.5	3.3	14.1*	19.4*	1.5
CN(C)C=NC(=O)c1cc(C(=O)c2ccc(C(C)(C)C)cc2)c[nH]1	-0.8	5.3	25.2	0.7	4.4*	14.0*	15.6*	0.8
CN=c1scc(-c2cccs2)n1/N=C/c1ccc(O)c(O)c1O	0.1	6.1*	22.8	-0.8	3.4	13.6*	11.0*	0.7
OC[C@@H](O)C(O)[C@@H](O)CO (stereo partly drawn)	-0.9	-1.1	nt	nt	-2.0	-5.9	nt	nt
Cc1csc(NC(=O)c2ccc(Br)s2)n1	0.3	3.4	12.9	0.7	0.1	16.6*	12.9*	0.7
Cc1cccc(NC(=O)c2ccccn2)c1C	-0.9	-1.6	-1.1	1.7	2.0	7.2	nt	nt
SMILES	ssDAF12 agonist	hcDAF-12 act	AHR act	DAX1 inh-1	DAX1 inh-2	hgDAF-12 ag	hgDAF12 ag	LXRb DAF12 ctr
Nn1c(SCc2ccc(F)cc2)nnc1-c1cccnc1	-1.1	1.4	1.8	-0.4	0.0	1.2	nt	nt
COc1cccc(/C=N/n2cnc3ccccc32)c1OC	-0.5	3.8	2.7	1.9	2.9	13.6*	14.5*	0.9
O=C(OCCN=C1NS(=O)(=O)c2ccccc21)c1ccccc1F	-1.2	-1.9	-1.7	0.1	-0.2	-3.2	nt	nt
Cc1cccc(C)c1-n1nnnc1C(c1ccnc2ccccc12)N1CCOCC1 (stereo not drawn)	-1.0	0.6	nt	nt	0.9	0.6	nt	nt
CN(Cc1ccccc1)C(=O)CSc1nc2cc(C(=O)N3CCC(C(N)=O)CC3)ccc2c(=O)n1-c1ccccc1	nt	nt	-1.5	nt	nt	nt	nt	nt
CC1CCc2c(sc(NC(=O)/C=C/c3cccs3)c2C(=O)O)C1 (stereo not drawn)	-0.9	1.7	8.2	1.5	-0.3	-5.0	nt	nt
O=C(C1COc2ccccc2O1)N1CCN(c2ccc([N+](=O)[O-])cc2)CC1 (stereo not drawn)	-1.9	-2.4	-3.3	-1.4	-2.2	-3.2	nt	nt
COc1ccc(-c2cc3ccc(O)cc3oc2=O)cc1	0.4	5.1	0.3	0.8	3.2	13.6*	13.6*	0.7
c1ccc(CCc2ccccc2-c2nc(-c3cccnc3)no2)cc1	-1.5	0.0	20.2	-1.0	0.2	-0.6	nt	nt
CCOc1ccc(-c2noc(-c3csc([C@@H]4C[C@H](O)[C@@H](CO)O4)n3)n2)cc1	-1.7	1.0	nt	nt	-0.7	2.1	nt	nt
CCOC(=O)N1CCc2c(sc(NC(=O)CN(CC)CC)c2C#N)C1	-0.9	-2.2	-2.5	nt	-0.3	-0.8	nt	nt
Cn1cc(C2N3CC4(C)CN2CC(C)(C3)C4=O)c2ccccc21 (stereo not drawn)	-1.4	-1.3	6.0	1.9	-0.9	16.0*	0.6	0.0
CCOC(=O)c1cnc(SCCc2ccccc2)nc1N	1.4*	5.4	0.0	2.9	4.5*	16.0*	19.5*	0.8

Compound activity from PubChem BioAssay.
